# FMDV inh: High Throughput Screening for Foot and Mouth Disease Virus Antivirals; FMDV antiviral cell-based qHTS; Potency, µM (titrated, usually from 57.9 µM), hits mostly inhibitors; 1.2% of 410,000 active; calls by dose curve; tested in HEK293T cells; also: read-out not given here; nearly all actives have a fitted effect of over 45% in size
# Vaccinia mCherry: qHTS for Stage-Specific Inhibitors of Vaccinia Orthopoxvirus: mCherry Reporter Primary qHTS. Vaccinia virus mCherry reporter infection, fluorescence. Potency, µM (top dose mostly 36.5 µM), actives largely listed as inhibitors. 0.63% of 310,000 active. AID 720579, 2013; calls by dose curve; tested in A549 cells; also: nearly all actives have a fitted effect of over 35% in size
# VACV Venus inh: qHTS for Stage-Specific Inhibitors of Vaccinia Orthopoxvirus: Venus Reporter Primary qHTS. Vaccinia virus Venus reporter expression, fluorescence. Potency, µM (top dose mostly 36.5 µM), actives largely listed as inhibitors. 0.46% of 330,000 active. AID 720580, 2013; calls by dose curve; tested in A549 cells; also: nearly all actives have a fitted effect of over 30% in size
# LASV entry inh: qHTS for Inhibitors of binding or entry into cells for Lassa Virus; Lassa virus pseudotype entry inhibition, cell reporter; Potency, µM (top dose mostly 37.9 µM), hits mostly inhibitors; 1.2% of 300,000 active; calls by dose curve; tested in HEK293 cells; also: nearly all actives have a fitted effect of over 50% in size
# HCMV inh: qHTS Assay for inhibitors of the human cytomegalovirus (HCMV) | HFF cells, HCMV-luciferase reporter, 72 h; active compounds read low | activity change, negative = inhibition, % at 57.5 µM | 4.5% of 410,000 active | AID 1259415, 2018; in the data active = activity change below about -60%; inconclusive = no clear call, values can overlap the other calls; inactive = above about -39%
#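 HFF cells seeded 16 h at 37C, treated with compounds, infected with luciferase-reporter HCMV at MOI 1 PFU/cell; luciferase read at 72 h post infection, normalized to buffer-only and Salinomycin controls.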
# Marburg entry inh: qHTS for inhibitors of binding or entry into cells for Marburg Virus. Marburg virus pseudotyped entry inhibition, cell reporter. Potency, µM (series often up to 37.8 µM), usual class: inhibitors. 1.8% of 300,000 active; calls by dose curve; tested in HEK293 cells
# A number is an active result; . = inactive; ? = inconclusive; / = not tested or not shown; + = active, no number; ! = not active in a repeat. Shown are actives, neighbours in structure and some others; about 6.5% of the full set was active somewhere.
SMILES,FMDV inh,Vaccinia mCherry,VACV Venus inh,LASV entry inh,HCMV inh,Marburg entry inh
Nc1nc(SCc2ccc(F)cc2)ns1,.,.,.,?,-74,.
Cc1cccc(NC(=O)c2cc(S(=O)(=O)N(C)c3ccc(F)cc3)ccc2Cl)n1,?,.,.,.,.,.
COc1ccc(-n2cc(-c3ccccc3)c3c(=O)[nH]cnc32)cc1,.,?,?,21µM,.,?
CCCNC(=O)OC[C@H]1O[C@H](CCO/N=C(\C)CCN2CCCCc3nc(C)c(C)cc32)C=C[C@@H]1Oc1ccc(OC)cc1,/,/,/,/,/,.
CN(c1ccccc1)S(=O)(=O)c1ccccc1Br,.,.,.,/,-81,/
Oc1cc(O)c(/C=C/c2ccnc3ccccc23)c(O)c1,/,.,.,/,/,/
NC(=S)NNc1ccnc2cc(Cl)ccc12,.,?,.,.,.,?
CC(=NNC(=S)Nc1ccc(C)cc1)c1ccccn1,.,?,?,?,-94,?
Cc1cc(Cl)ccc1NC(=O)C(=O)NCc1ccco1,.,.,?,.,.,/
O=C(c1cc(-c2ccncc2)nc2ccccc12)N1CCN(c2ccccn2)CC1,.,/,/,.,.,?
COc1ccccc1OCC(=O)NNC(=O)Nc1ccc(Cl)cc1,.,.,.,?,-64,?
CCCCn1c(N)c(S(=O)(=O)c2ccc(C)cc2)c2nc3ccccc3nc21,.,.,.,?,/,10µM
COc1ccc(S(=O)(=O)N(CC(=O)N2CCc3ccccc3C2)c2ccc(C)cc2)cc1,.,.,.,6.3µM,.,.
O=C(NCCCN1CCOCC1)c1cnn(-c2ncc3c(n2)-c2ccccc2CC3)c1C1CC1,.,.,.,/,/,/
Cc1cccc(C)c1NC(=O)COC(=O)c1cc(=O)c2ccccc2o1,.,.,.,/,.,/
COC(=O)c1ccccc1NC(=O)Cn1c(=O)n(-c2ccc(C)cc2)c(=O)c2ccccc21,.,?,.,.,-62,?
COc1ccc(OCc2cc(-c3ccc(Cl)cc3)no2)cc1,.,.,.,.,.,.
CCN1CCN(c2cc(C)c3cc(NC(=O)c4cc(OC)cc(OC)c4)ccc3n2)CC1,.,.,.,?,-90!,?
NC1=NCC2c3ccccc3Cc3ccccc3N12 (stereo not drawn),/,/,/,.,/,?
CC(C)c1ccc(CN2C(=O)C(n3ccc4ccccc43)c3ccccc32)cc1 (stereo not drawn),/,/,/,/,.,/
CC(c1ccco1)N(C(=O)c1cccc(S(=O)(=O)N(C)C)c1)c1ccccn1 (stereo not drawn),.,.,.,.,.,.
CCOC(=O)C1(Cc2ccccc2)CCCN(CCCn2cccn2)C1 (stereo not drawn),.,.,.,?,.,.
CCc1ccc(Nc2ncc3c(n2)CC(c2ccc(OC)cc2)CC3=O)cc1 (stereo not drawn),.,/,/,0.52µM,-64,18µM
O=C(CCCN1C(=O)/C(=C\c2ccccc2)SC1=S)Nc1ccc(O)cc1,.,?,28µM,?,-96,?
C[C@H](CO)N1C[C@H](C)[C@@H](CN(C)C(=O)NC2CCCCC2)Oc2ccc(NC(=O)Nc3ccccc3)cc2C1=O,.,.,.,/,.,/
SMILES,FMDV inh,Vaccinia mCherry,VACV Venus inh,LASV entry inh,HCMV inh,Marburg entry inh
COc1ccccc1-n1cc(-c2ccccc2)c2c(=S)nc[nH]c21,.,/,/,/,-69,/
CCN(CC)S(=O)(=O)c1ccc(-c2nnc(SCc3nnc(-c4ccccc4)o3)o2)cc1,/,?,0.0355µM,?,.,?
COc1cccc(/C=C2\SC(=S)N(CCC(=O)N3CCCCC3)C2=O)c1,.,/,/,/,?,/
O=C(CCCCn1cnc2c(=S)nc[nH]c21)Nc1ccc(C(=O)O)c(O)c1,.,.,.,.,-73.3,.
CCOC(=O)c1ccc2nc(NC(=O)c3cccs3)sc2c1,.,?,.,?,.,4.5µM
O=C(NC1CCN(Cc2ccccc2)CC1)c1ccccc1OCc1ccccc1Cl,.,.,.,10µM,-62.7,?
CCOc1ccc(Nc2cc(C)nc3c(C)cccc23)cc1,.,.,.,.,-76.3,0.891µM
Nn1c(COc2ccccc2F)nnc1SCC(=O)NC1CCS(=O)(=O)C1 (stereo not drawn),.,.,.,?,.,.
CN(C1=C(N2CCCCC2)C(=O)c2ccccc2C1=O)c1ccccc1,/,.,.,?,.,?
Cc1ccc(-n2c(C)nnc2SCC(=O)N(C)c2c(N)n(Cc3ccccc3)c(=O)[nH]c2=O)cc1,.,/,/,/,.,/
CCOC(=O)c1c(NC(C)=O)sc2c(OCC(O)CNC(C)(C)C)c(Br)ccc12 (stereo not drawn),.,/,/,/,-85,/
Nc1nc(-c2c(Cl)cccc2Cl)no1,.,/,/,/,.,/
COc1ccc(CC(N)c2csc(Nc3ccc(C(=O)c4ccccc4)cc3)n2)cc1 (stereo not drawn),.,.,.,/,.,/
Cc1csc(CN(C)C(=O)CC2C(=O)NCCN2Cc2ccc(Cl)c(F)c2)n1 (stereo not drawn),.,/,/,/,+,/
Cc1noc(C)c1CSCC(=O)Oc1ccc(N(C)S(=O)(=O)c2ccc(Cl)cc2)cc1,.,.,.,.,.,.
CCc1ccccc1NC(=O)C(=O)NCC(c1cccnc1)N1CCN(c2ccccc2F)CC1 (stereo not drawn),40µM,.,.,.,.,/
Nc1nc2ccccc2n1CCOc1ccc(Cl)cc1,.,.,.,.,.,?
Cc1cc(C)c2ccccc2n1,/,.,.,/,/,/
Cc1cccc2cc(CN(C(=O)c3ccc(N4CCCCC4)cc3)C3CC3)c(N3CCC(O)CC3)nc12,.,.,.,/,/,/
COc1ccc(-c2cnc3c(NC=O)cc(-c4ccc(F)cc4)cn23)cc1OC,?,11.2µM,?,/,?,/
NC(Cc1ccc(F)cc1)c1csc(Nc2ncccn2)n1 (stereo not drawn),.,7.1µM,7.9µM,/,.,/
Cc1cccc2cc(CN(Cc3ccccc3)Cc3nnnn3Cc3ccccc3)c(=O)[nH]c12,/,.,.,/,/,/
CC(=O)c1sc(NCc2ccc(C)cc2)nc1C,.,.,.,?,.,10µM
COc1cccc(-c2cc(NC=O)c3ncc(-c4ccc(OC)c(OC)c4)n3c2)c1,.,?,?,/,.,/
Cc1ccc(N=Nc2c(O)n(CN3CCOCC3)c3ccccc23)cc1,.,.,.,.,/,?
CSC1=C(C#N)C(c2ccc(Cl)cc2)C2=C(CC(C)(C)CC2=O)N1 (stereo not drawn),.,.,.,?,-68,?
C=CCn1c(O)c(N=NC(=S)Nc2ccccc2C)c2cc(S(=O)(=O)N3CCOCC3)ccc21,.,.,.,?,-74,?
C#CCOc1ccc(/C=C2\SC(=S)N(Cc3cccnc3)C2=O)cc1,.,.,.,.,-73.2,?
CCOC(=O)[C@]12Cc3ccccc3[C@H]1N(Cc1ccccc1)C(=O)c1cc(F)c(F)cc12,25µM,.,.,/,?,/
